Compound activity (PubChem)
An excerpt weighted towards active compounds, which were near 12% of everything screened.
Cycloheximide cs = counter-screen for Shiga toxin inhibitors: cycloheximide protein synthesis inhibition; cell reporter, cycloheximide protein synthesis inhibition counterscreen; max response, %; 300,000 tested, 12% active; AID 2314; in the data active = max response mostly above about 13%, no sharp cut-off; inactive = mostly below about 14%; also: read at 38.3 µM for the half of the compounds with a filed dose
Shiga toxin inh = blocks Shiga toxin action in Vero cells. inhibition, % at 38.7 µM. 290,000 tested, 9.2% active. Vero cells, Shiga toxin protein synthesis inhibition reporter; in the data active = inhibition mostly above about 28%, no sharp cut-off; inactive = mostly below about 43%
FMDV inh = blocks foot and mouth disease virus; FMDV antiviral cell-based qHTS; Potency, µM (doses to about 57.9 µM), most hits filed as inhibitors; 410,000 tested, 1.2% active; calls by dose curve; tested in HEK293T cells; also: read-out not given here; nearly all actives have a fitted effect of over 45% in size
Sm TGR inh = blocks Schistosoma mansoni thioredoxin glutathione reductase | Q962Y6 | purified TGR, DTNB reduction, TNB absorbance 405 nm | Potency, µM (highest dose often 114 µM), usual class: inhibitors | 360,000 tested, 3% active; active = well fitted inhibition curve with a large enough effect; inconclusive = small, poorly fitted or top-dose-only effect; inactive = no such curve, though single readings can be large or run the other way; also: nearly all actives have a fitted effect of over 60% in size
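Kinetic colorimetric format: TGR-catalysed, NADPH-driven DTNB reduction monitored via TNB absorbance. Enzyme dispensed at 20 nM; compound exposure 15 min at room temperature before reaction start.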
Hits are given with their value; 0 = inactive; ? = inconclusive; - = not tested or not shown; + = active, no number.

SMILES	Cycloheximide cs	Shiga toxin inh	FMDV inh	Sm TGR inh
CC1(C(=O)NCCN2CCOCC2)C=CCN1C(=O)c1ccccc1 (stereo not drawn)	26	41	0	0
CCOC(=O)c1c(C)oc2nc(C)nc(NCc3cccc(Cl)c3)c12	-	-	0	0
Cc1ccc(CCNC(=O)Cn2ncc3c(=O)oc4ccccc4c32)cc1	-	-	0	0
O=C(NC1CC1)C1=C[C@@H](c2ccccc2)C[C@@H](OCCCCO)O1	0	0	0	0
CCOc1ccc(OCc2ccc(C(=O)NC(C)C)o2)cc1	40	43	0	0
CC(C)COC(=O)c1ccc(NC(=O)C2C3CCC(C3)C2C(=O)O)cc1 (stereo not drawn)	61.8	73.6	0	0
COc1ccc(-c2cc(=O)[nH]c3ccccc23)cc1	-	-	0	0
Cc1cc(C)n2nc(CNC(=O)c3cccc(Cl)c3)nc2n1	-	-	0	0
S=C(NCCc1c[nH]c2ccccc12)NC1CCCC1	23	0	0	0
CCOC(=O)c1c(N)n(Cc2ccco2)c2nc3ccccc3nc12	0	0	0	45µM
CC1(C)Cc2c(cnn2-c2ccc(F)cc2)C(NC(=O)CCN2CCCC2=O)C1 (stereo not drawn)	30	47	0	0
Cc1cccc(NC(=S)NNC(=S)NC2CCCCC2)c1C	16	44	0	0
Nc1ccccc1C(=O)N=Nc1[nH]c(N)c2ccccc12	43.6	16.2	0	0
COc1ccc(CC(=O)N2CCN(c3ccccn3)CC2)cc1OC	0	0	0	0
Cc1ccc(NC(=O)C(=O)Nc2ccc(C)cn2)nc1	50	85	0	0
CN1C(=O)C(=Cc2c(OCc3cnc(Cl)s3)ccc3ccccc23)C(=O)N(C)C1=O	53	83	0	0
O=C(O)c1ccccc1NC(=O)N1c2ccccc2Sc2ccccc21	-	-	0	0
COc1ccccc1C(=O)Nc1ccc2c(c1)C(=O)NC2=O	28	22	0	0
COc1ccc(-c2ccc(-c3cc(=O)oc4cc(C)cc(C)c34)cc2)cc1	0	+	-	-
COC(=O)c1sccc1S(=O)(=O)N(CC(=O)Nc1ccccc1F)c1ccccc1	-	-	0	0
Cc1ccc(CCNC(=O)c2ccc(CS(=O)(=O)c3ccc(Br)cc3)o2)cc1	-	-	0	0
CC(C)(C)c1ccc(NC(=O)C(=O)C2C(=O)Nc3ccccc32)cc1 (stereo not drawn)	32	49	0	0
CCOC(=O)C1CCCN(S(=O)(=O)c2ccc3c(c2)CCN3C(=O)CC)C1 (stereo not drawn)	-	-	?	0
CNS(=O)(=O)c1cccc(C(=O)Nc2cccc(Cl)c2)c1	35	0	0	0
Cc1ccccc1C(=O)Nc1nc2c(s1)CC(C(C)(C)C)CC2 (stereo not drawn)	-	-	0	0
SMILES	Cycloheximide cs	Shiga toxin inh	FMDV inh	Sm TGR inh
Cc1ccc(SCc2nc(-c3ccc(C(=O)NCc4ccccc4Cl)cc3)oc2C)cc1	-	-	0	0
CCCc1ccc(OCc2ccc(C(=O)N3CCN(c4ccccn4)CC3)o2)c(OC)c1	36	0	?	0
CC(C)(C)C(=O)Nc1ccc(C(=O)OC2CCCCC2)cc1	49.9	102.4	-	0
COc1ccc(-c2cccc(-c3cc(=O)oc4cc(OC)cc(OC)c34)c2)cc1	-	-	0	-
CN(C)S(=O)(=O)Oc1cccc(C(=O)Nc2cccc(Cl)c2)c1	38	67	0	0
NC(=O)c1oc2ccccc2c1NC(=O)c1ccc(F)cc1	0	0	0	0
COc1cc(/C=N/N=C(\N)c2nonc2N)cc(OC)c1O	47	79	0	28µM
COc1cc(/C=C/c2nc3ccccc3s2)cc(OC)c1O	40.6	77.7	0	0
S=C(Nc1ccc(Oc2ccc(NC(=S)NC3CCCCC3)cc2)cc1)NC1CCCCC1	0	0	0	0
COc1ccccc1NC(=O)CCC(=O)c1ccc(-c2ccccc2)cc1	0	0	0	0
CC1CCN(C(=O)Cn2c(SCC(=O)Nc3ccc(F)cc3)nc3ccccc32)CC1	-	-	0	0
C/C(=N\NC(=O)CN1CCCCC1)c1ccccc1O	23.2	39.4	0	0
C=C1C(=O)O[C@@H]2C[C@@H](C)[C@@H]3C=CC(=O)[C@@]3(C)[C@@H](OC(C)=O)[C@H]12	0	0	3.2µM	0
CN(C)[C@@H]1C(=O)C(C(N)=O)=C(O)[C@@]2(O)C(=O)C3=C(O)c4c(O)cccc4[C@@](C)(O)[C@H]3[C@H](O)[C@@H]12	0	0	0	8.9µM
COc1ccccc1C(=O)NCC(=O)Nc1ccc2c(c1)OCO2	-	-	0	0
COC(=O)c1ccc(NC(=S)NC2CCCCC2C)cc1 (stereo not drawn)	25.0	0	0	0
COc1ccc(NC(=O)Nc2ccccc2F)c(C)c1	19	0	0	0
CC(=O)c1ccc(C(=O)NC2CC(C)(C)Cc3c2cnn3-c2ccccc2)cc1 (stereo not drawn)	19	0	0	0
O=C(CCc1nc(-c2ccccc2)no1)NC1CCCCC1	12	0	0	0
COC(c1ccccc1)c1nnc(CCC(=O)NC2CCCCC2)o1 (stereo not drawn)	17	0	0	0
COc1ccc2oc(-c3ccc(C)c(NC(=O)c4ccc5c(c4)OCCO5)c3)nc2c1	-	-	0	0
COc1ccc(NC(=O)COC(=O)c2cccc(S(=O)(=O)N(C)C)c2)cc1	0	0	0	0
S=C(Nc1ccc(Cl)c(Cl)c1)NC1CCN(Cc2ccccc2)CC1	0	0	14µM	0
COc1cc(C2OC(=O)c3c2ccc(OC)c3OC)ccc1O (stereo not drawn)	-	-	-	28µM
C[C@@H]1C[C@@H]2OC(=O)[C@]3(C)[C@H]2[C@@H](OC3(C)O)[C@]2(C)C(=O)C=C[C@H]12 (stereo partly drawn)	31	26	0	?
SMILES	Cycloheximide cs	Shiga toxin inh	FMDV inh	Sm TGR inh
CC(C(=O)NCc1cccs1)n1cccc1 (stereo not drawn)	0	0	0	0
C[C@]12CC[C@@H]3c4ccc(O[C@@H]5O[C@H](C(=O)O)[C@@H](O)[C@H](O)[C@H]5O)cc4CC[C@H]3[C@@H]1C[C@@H](O)[C@@H]2O	0	0	0	40µM
O=C(c1ccco1)N1CCN(C(=O)c2ccc(COc3ccc4c(c3)CCC4)o2)CC1	0	0	?	?
CCOC(=O)N1CCC(NC(=O)CSCc2nc(-c3ccc(OCC)cc3)oc2C)CC1	0	0	?	0
CCc1ccc(C(=O)c2cn(CC(=O)Nc3ccc(OC)c(OC)c3)c3ccc(C)cc3c2=O)cc1	-	-	0	0
COCCn1c(C)cc(C(=O)CN2CCCCC2)c1C	0	0	0	0
Cc1ccc(C(=O)N2CCC(C(=O)NC3CCCCCC3)CC2)cc1	28	0	0	0
CCN(CC)c1ccc(/C=N/NC(=O)Cc2cccs2)c(O)c1	32.0	78.4	0	0
O=C(NCc1ccccc1)NCc1cccs1	22.4	41.5	0	0
COc1ccc(CNC(=O)CN2C(=O)CCn3nc(-c4ccccc4)cc32)c(OC)c1	-	-	0	0
O=C(Cc1ccc(Cl)cc1)c1ccc(O)cc1	48	110	0	0
O=C(Nc1ccccc1)c1ccc(F)cc1F	-	-	0	-
O=C(Nc1ccc(N2CCCCC2)cc1)c1cncc(Br)c1	0	141	0	0
COc1ccc(C(=O)NC(C(=O)NCCc2ccc3c(c2)OCCO3)C(C)C)cc1 (stereo not drawn)	21	74	0	0
CCOc1ccccc1NS(=O)(=O)c1ccc2c(c1)CC(C)N2C(=O)C1CCC1 (stereo not drawn)	-	-	?	0
CCc1ccccc1NC(=O)CN1CCCN(Cc2cc(C)ccc2C)S1(=O)=O	-	-	?	0
COc1ccccc1N1CCN(C(=O)c2cc3ccc4ccc(C)[nH]c4c3n2)CC1	-	-	0	0
O=C(CCc1nnc(-c2ccc(-c3ccccc3)cc2)o1)N1CCCCC1	49	69	0	0
O=C(Nc1ccc(N2CCN(C(=O)c3ccccc3F)CC2)cc1)c1cncc(Br)c1	0	0	32µM	0
COc1ccc(C2Nc3ccccc3C(=O)N2O)cc1OC (stereo not drawn)	20	0	0	0
CCc1nnc(NC(=O)c2ccc(OCc3c(C)noc3C)c(OC)c2)s1	0	0	0	0
CCc1ccc(NC(=O)N(Cc2ccc(C)cc2)Cc2cccn2-c2nnc(N3CCCC3=O)s2)cc1	-	-	0	0
Cc1cccc(NS(=O)(=O)c2ccc3c(c2)CCN3C(=O)C2CCC2)c1	-	-	0	0
